“And” between values parts separate entries of the source, which are not always exact repeats. Identical values can stand only once. About 83,000 compounds went through this panel and 20% of them were active in at least one assay; those are over-represented in the sample as a whole.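 Assay: single dose, 48 h. Readout: percent growth (0 = no net growth; negative = cell death). Active: <10.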 A number with no mark means an inactive call. The source made the active and inactive calls.
System: SK-MEL-5 melanoma
Assay: NCI-60 one-dose screen, 48 h (100 = growth as untreated, 0 = no growth, -100 = all killed)
Conditions: 10 µM
Protocol: Growth inhibition of the SK-MEL-5 human tumor cell line is measured as a screen for anti-cancer activity. Cells are grown in 96 well plates and exposed to the test compound for 48 hours. Compounds are tested at a single concentration, which is 10^-5 M for most compounds. The reported endpoint is percent growth (GI% or GIPRCNT), where numbers from 0 - 100% represent growth inhibition, and numbers from -100% - 0 represent cell death. For example, a value of 40 represents 60% growth inhibition. A value of 0 means no net growth occurred over the course of the experiment. A value of -40 indicates 40% of cells at the beginning of the experiment died by the end of the experiment. A value of -100 means all cells are dead at the end of the experiment.
NCI-60 Human Tumor Cell Lines Screen was performed using the standard one-dose NCI protocol, which is described in more detail at https://dtp.cancer.gov/discovery_development/nci-60/default.htm.
Compounds with GIPRCNT values below 10 were considered active. Activity score was based on GIPRCNT using the following formula: […]
Score is 0 for GIPRCNT values of 100 or above, 50 for GIPRCNT values of 0, and 100 for GIPRCNT values of -100.

| Structure (SMILES) | growth [%] |
| --- | --- |
| S=C(SSC(=S)N1CCCCC1)N1CCCCC1 | 93.9 |

Same assay, conditions: 10 µM unless noted

| Structure (SMILES) | growth |
| --- | --- |
| Oc1cccc2cccnc12 | 97.2% and 99.9% and 110% |
| CCCCCCCCCCCC1CCCC(C)N1 (centres undefined) | 97% |
| COc1cccc2c1cc([N+](=O)[O-])c1c(C(=O)O)cc3c(c12)OCO3 | 78.9% and 104% |
| CCOC(=O)C(NC(=O)C(Cc1ccc(N(CCCl)CCCl)cc1)NC(C)=O)C(C)C (centres undefined) | 97.7% |
| CC1=C2C(=O)[C@H]3[C@@H](CC=C4C[C@@H](O)CC[C@@]43C)[C@@H]2CC[C@]12O[C@@H]1C[C@H](C)CN[C@H]1[C@H]2C | 96.8% |
| O=C1c2ccccc2C(=O)C(Cl)C1Cl (centres undefined) | 86.3% |
| C[C@H]1CCC/C=C/[C@@H]2C[C@H](O)C[C@H]2[C@H](O)/C=C/C(=O)O1 | -96.7% (active) |
| NCCc1ccc(OCc2ccccc2)c(OCc2ccccc2)c1 | 89.3% |
| Cc1c(N)nc([C@H](CC(N)=O)NC[C@H](N)C(N)=O)nc1C(=O)N[C@H](C(=O)N[C@H](C)[C@@H](O)[C@H](C)C(=O)N[C@H](C(=O)NCCc1nc(-c2nc(C(=O)NCCC[S+](C)C)cs2)cs1)[C@@H](C)O)C(OC1OC(CO)C(O)C(O)C1OC1OC(CO)C(O)C(OC(N)=O)C1O)c1cnc[nH]1 (some centres undefined) | 34.1% [2.5 µM] |
| CC[C@@]1(O)C[C@H](OC2CC(N(C)C)C(O)C(C)O2)c2c(O)c3c(c(O)c2[C@H]1OC1CC(N(C)C)C(O)C(C)O1)C(=O)c1cccc(O)c1C3=O (some centres undefined) | -89% (active) |
| CCC1(O)CC(OC2CC(N(C)C)C(OC3CC4OC5CC(=O)C(C)OC5OC4C(C)O3)C(C)O2)c2c(cc3c(c2O)C(=O)c2c(O)ccc(O)c2C3=O)C1C(=O)OC (centres undefined) | -87.3% (active) |
| Cc1cc(N=Nc2ccccc2C)ccc1N | 79.3% |
| CC[C@](O)(C(=O)O)c1cc2n(c(=O)c1CO)Cc1cc3ccccc3nc1-2 | -94.2% (active) |
| CO[C@H](/C(C)=C/C=C/C(C)=C/c1coc(C)n1)[C@H](C)[C@H]1C[C@@H](O)[C@@]2(C)O[C@H]2/C=C/[C@@H](C)[C@@H]2C[C@@H](CC(=O)O2)C[C@H]2O[C@@H]2C(=O)O1 | -18.7% (active) |
| Oc1cc[c]([Hg][Cl])cc1 | 74.5% |
| CC[C@@]1(O)C[C@H](OC2CC(N(C)C)C(OC3CC(O)C(OC4CCC(=O)C(C)O4)C(C)O3)C(C)O2)c2c(cc3c(c2O)C(=O)c2c(O)ccc(O)c2C3=O)[C@H]1C(=O)OC (some centres undefined) | -24.9% (active) |
| CN1CCN(c2ccc([N+](=O)[O-])c3no[n+]([O-])c23)CC1 | -46.6% (active) |
| CC1=C(CO)C2=C(C)C3(CC3)[C@@](C)(O)C(=O)C2=C1 | -84.1% (active) |
| C[C@]12CC[C@H](O)CC1=CC[C@@H]1[C@@H]2CC[C@]2(C)C(=O)CC[C@@H]12 | 92.9% |
| COC1=C(C)C(=O)C2=C(C1=O)C(CO)N1C(C#N)C3CC4C(C1C2N1CCOC41)N3C (centres undefined) | -90.1% (active) |
| CCC(=O)OC1CCn2c1nc1c2C(=O)C(C)=C(N2CC2)C1=O (centres undefined) | -98% (active) |
| CC[C@@]1(O)C(=O)OCc2c1cc1n(c2=O)Cc2cc3ccccc3nc2-1 | -83.9% (active) |
| COc1ccccc1/C=C(/C)[N+](=O)[O-] | 80.3% and 102% |
| CC(=O)O[C@H]1C[C@@H]2OC3C=C(C)CCC3(C)[C@@]1(C)[C@@]21CO1 (some centres undefined) | -47.8% (active) and -66.8% (active) |
| Cc1ccc(C(=O)OC(C(=O)O)C(OC(=O)c2ccc(C)cc2)C(=O)O)cc1 (centres undefined) (tested in a mixture with another compound) | 14.7% |
| COC1CC(CC2CCC(C)C(C(C)C(=O)O)O2)OC2(OC(C)(C3CCC(C)(C4OC(C5OC(O)(CO)C(C)CC5C)CC4C)O3)CC2C)C1C (centres undefined) | -96.3% (active) |
| COc1ccc(OC)c(/C=C/[N+](=O)[O-])c1 | -16.2% (active) |

Same assay, conditions: 100 µM

| Structure (SMILES) | growth |
| --- | --- |
| S=C(SSC(=S)N1CCCCC1)N1CCCCC1 | -18% (active) |

From PubChem BioAssay (NCI)
